Source: PubChem BioAssay
Compounds with a hit are over-represented: about 1.9% of the library has one in this group of screens.
IL2 activator – activators of IL-2 | IL-2 activation reporter assay, cell-based qHTS; stimulated with anti-CD3/CD4/CD28 beads; in transgenic mouse T cells | activation, % (series mostly up to about 46 µM) | 0.065% of 360,000 active | AID 652025; in the data active means activation above about 50%; inconclusive means mostly about 30% to 49%; further: 0% is about no effect
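Screening format: compound pinned onto unstimulated transgenic mouse T cells, 60 min incubation, then anti-CD3/anti-CD4/anti-CD28 bead stimulation for 18 hours at 37 degrees C, followed by EGFP and DsRed detection.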
RXFP1 agonist – agonists of human relaxin receptor RXFP1; Q9HBX9; HEK293T-RXFP1 cAMP TR-FRET, 30 min; response scale: percent of porcine relaxin response, buffer zero; Potency, µM (series often up to 57.5 µM), for inactives: at the top dose activation, actives largely listed as activators; 0.3% of 370,000 active; AID 2676; further: potency means the concentration at half of the fitted maximal effect; on the % scale 0 is the no-effect control and ±100 the full control effect; nearly all actives have a fitted effect of over 60% in size
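HEK293T cells stably expressing RXFP1 were pretreated with the PDE4 inhibitor Ro 20174, exposed to compounds for 30 min at 37C, lysed, and cAMP was read by TR-FRET. Data normalized to buffer (basal) and 29 nM porcine relaxin (100%).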
NPSR antag – antagonists of human neuropeptide S receptor cAMP signaling; CHO-NPSR cells, cAMP TR-FRET, antagonist mode; 1% of 220,000 active; Potency, µM (titrated, usually from 38.3 µM), for inactives: at the highest dose activity change, negative = inhibition, most hits filed as inhibitors; further: potency means the concentration at half of the fitted maximal effect; on the % scale 0 is the no-effect control and ±100 the full control effect; nearly all actives have a fitted effect of over 50% in size
Target sequence (Q6W5P4 whole entry, looked up): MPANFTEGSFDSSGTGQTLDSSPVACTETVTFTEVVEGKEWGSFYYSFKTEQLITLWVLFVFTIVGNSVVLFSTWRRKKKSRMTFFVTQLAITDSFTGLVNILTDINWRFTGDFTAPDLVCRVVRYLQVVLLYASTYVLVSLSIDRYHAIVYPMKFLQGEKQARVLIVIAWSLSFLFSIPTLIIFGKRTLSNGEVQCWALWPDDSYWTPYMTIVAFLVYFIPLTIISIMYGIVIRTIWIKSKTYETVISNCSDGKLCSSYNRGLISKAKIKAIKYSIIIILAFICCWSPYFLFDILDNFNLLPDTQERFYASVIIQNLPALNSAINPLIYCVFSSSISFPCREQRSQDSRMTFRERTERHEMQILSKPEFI
BRCA1 expr act – increases BRCA1 expression. AID 624202. Potency, µM (titrated, usually from 46.1 µM), inactives show top-dose activation, most hits filed as activators. 1.1% of 380,000 active. MCF7-BRCA1-FFLuc reporter, luminescence, 48 h; response scale: scaled: vehicle 0%, 10 µM genistein 100%; further: potency means the concentration at half of the fitted maximal effect; nearly all actives have a fitted effect of over 80% in size
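First, MCF7-BRCA1-FFLuc cells (2000/well) attach for 2 h; next, compounds are pin-added and incubated 48 h at 37 °C; finally, luciferase reagent is added and luminescence read after 15 min.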
RXFP1 antagonist – RXFP1 (human) relaxin receptor antagonism; Q9HBX9; HEK293-RXFP1, relaxin-stimulated cAMP HTRF, 30 min; active compounds read low; activity change, negative = inhibition, % at 57.5 µM; 0.59% of 350,000 active;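 active means activity change of -60% or lower, but not beyond a set lower limit; inconclusive means change between -60% and -40%, or beyond the set limit; inactive means change above -40%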; further: on the % scale 0 is the no-effect control and ±100 the full control effect
Giardia killer – Giardia lamblia killing. activity change, % at 7.66 µM, hits read low. 0.15% of 340,000 active. Giardia lamblia trophozoite viability; in the data active means activity change below about -80%; inconclusive means between about -30% and that limit;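 further: parasites exposed to compound for two days anaerobically before the ATP read; on the % scale 0 is the no-effect control and ±100 the full control effect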
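Media and compound were dispensed first, then trophozoites at 100 cells/well; plates sat 48 hrs at 37 deg C without oxygen before ATP luminescence reagent was added and read after 15-30 min at room temperature.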
* = called active by the depositor; ? = inconclusive; / = no result shown; [ ] = another dose, or the depositor's remark. Unless noted, the call rests on the fitted dose curve; in most records, active means well fitted curve in the direction sought with a large enough effect; inconclusive means small, poorly fitted or top-dose-only effect, or another doubt; inactive means no such curve, though single readings can be large; an effect the other way counts as inactive or inconclusive.

SMILES	IL2 activator	RXFP1 agonist	NPSR antag	BRCA1 expr act	RXFP1 antagonist	Giardia killer
CCN1CCOC(=O)C1CC(=O)Nc1cc(C)cc(C)c1 (configuration not stated)	/	-4%	/	/	-7	/
Cc1ccc2c(n1)Oc1ccc(C(C)C(=O)OCC(=O)N(C)C)cc1C2 (configuration not stated)	/	/	/	/	-5	/
CC1Sc2ccc(C(=O)OCc3ccccc3Cl)cc2NC1=O (configuration not stated)	-1	-1%	/	6.3µM*	?	-18
Cc1cccc(C)c1-n1cccc1/C=C1/C(=N)N2C(=NC1=O)SN=C2S(C)(=O)=O	4	-2%	-49%	2%	-108*	19
Cc1ccc(Cn2ccc(NC(=O)c3noc4c3CCCC4)n2)cc1	-1	0%	-14%[46.1 µM]	5.6µM*	-10	9
Cc1ccccc1/C=N/NC(=O)CSc1nc2ccccc2o1	-1	1%	-4%	-15%	-9	6
O=C(CC1C(=O)NCCN1Cc1ccc(-c2ccccc2)cc1)NCC1CC1 (configuration not stated)	0	-1%	-14%	-3%	-61*	15
Cc1c(C(=O)O)cccc1-c1ccc(C=O)o1	0	1%	9%	7.9µM*	7	2
COCCn1c(=N)c(S(=O)(=O)c2ccc(Br)cc2)cc2c(=O)n3ccccc3nc21	0	-2%	/	21%	-4	17
CCOc1ccc(/C=C\C(C)=N\O)cc1	1	-2%	-3%[46.1 µM]	2.8µM*	-13	?
O=[N+]([O-])c1cc(/C=N/O)ccc1Oc1cccc(Cl)c1	-2	2%	-20%	-3%	10	-4
Cc1ccc(-c2csc(/C=C3/SC(C)C(=O)N3CC(=O)Nc3ccccc3F)n2)cc1 (configuration not stated)	-1	/	/	-40%	-84*	-6
O=C1CCN(CCc2ccccc2)CCN1C(CSc1ccc(Br)cc1)c1ccccc1 (configuration not stated)	/	/	/	/	/	-11
CNC(=O)c1ccc2nc(-c3ccco3)c(-c3ccco3)nc2c1	/	/	/	-8%	/	5
COc1cccc(NC(=O)Nc2ccc3nc(C)c(C)nc3c2)c1	2	1%	/	?	8	-6
O=c1oc2c(CN3CCOCC3)c(O)ccc2c2ccccc12	0	18%	-1%[46.1 µM]	14µM*	-2	9
O=[N+]([O-])c1ccc(COc2ccc(CN3CCCCC3)cc2)cc1	-1	/	/	7.9µM*	/	15
CCCCc1ccc(CC(=O)NO)cc1	/	/	/	-9%	/	/
CCCN(CCC)S(=O)(=O)c1ccc(C(=O)N2CCn3c4c(c5cc(C)ccc53)CCCC42)cc1 (configuration not stated)	/	-2%	/	/	-6	/
Cc1nc2ccccc2c(=O)n1/N=C/c1ccccc1Cl	0	0%	/	10µM*	-1	-3
COc1cccc(C2Nc3c(F)cc(Br)cc3C3C=CCC32)c1OC (configuration not stated)	0	2%	-39%	-52%	-15	14
COCCCNC(=O)COc1ccc(Br)cc1Cl	1	1%	22%	13µM*	0	1
CN(C)c1ccc(C(CNC(=O)c2cccs2)N(C)C)cc1 (configuration not stated)	-1	-1%	/	13µM*	5	2
CC(=O)NC(c1cccc(F)c1)c1nc(-c2cc3ccccc3o2)cs1 (configuration not stated)	-1	/	/	-37%	/	/
COc1ccc2cnn(-c3ccc(C)cc3)c(=O)c2c1OC	1	1%	-5%[46.1 µM]	4.5µM*	-5	-7
SMILES	IL2 activator	RXFP1 agonist	NPSR antag	BRCA1 expr act	RXFP1 antagonist	Giardia killer
COC(=O)[C@H]1[C@H]2C[C@@H]3c4[nH]c5cc(OC)ccc5c4CCN3C[C@H]2C[C@@H](OC(=O)/C=C/c2ccc(O)c(OC)c2)[C@@H]1OC	/	/	/	/	-16	/
C/C(CCC(=O)OC[C@H]1O[C@H](C#Cc2ccccc2)C=C[C@@H]1Oc1ccc(C)cc1)=N\O[C@@H](C)CN1CCCCc2nc(C)c(C)cc21	/	2%	-46%	/	/	/
Cc1c(Cl)cccc1-n1ncc(C(=O)N2CCC(C)CC2)c1C1CCN(C(=O)OC(C)(C)C)CC1	/	1%	/	/	-4	/
COc1ccc(Cl)cc1-c1nc(-c2ccc(NC(=O)c3ccncc3)cc2)no1	9	/	/	-16%	0	-11
O=c1oc2ccccc2c(NC2CCCCC2)c1NS(=O)(=O)c1ccc(F)c(Cl)c1	-3	1%	/	-1%	-63*	-6
Cc1ccc(N=Cc2sc(O)c3ccccc23)c(C)c1	0	1%	-12%[46.1 µM]	3.2µM*	0	7
OC(c1ccc(F)cc1)c1nc(-c2cnc3ccccc3c2)cs1 (configuration not stated)	1	/	/	11µM*	/	/
C#CCn1c(C)cc(C)c(S(=O)(=O)c2ccccc2)c1=O	0	6%	0%	13µM*	0	-10
O=C(Nc1ccccc1)N1CCCC2CCCCC21 (configuration not stated)	0	-1%	-14%[46.1 µM]	11µM*	12	1
CC(C)c1cc(C(=O)Nc2cccc(Cl)c2)no1	-1	1%	-25%[46.1 µM]	7.1µM*	-14	-1
O=C(Nc1ccc(-c2ccc([N+](=O)[O-])cc2)cc1)c1ccccc1F	0	?	-20%	4%	2	4
CCN(CCn1cccn1)C(=O)c1cc(COc2ccccc2SC)on1	-2	-1%	/	11µM*	-10	-24
C=C1C(=O)C23CCC4C(C)(C(=O)OC)CCCC4(C)C2CCC1(O)C3 (configuration not stated)	-8	/	/	-107%	-92*	-7
N#Cc1nc(-c2ccccc2F)oc1NCCc1ccccc1	-3	0%	-30%[46.1 µM]	?	-5	-14
CCOC(=O)/C(C#N)=C/c1cc2ccccc2nc1N1CCCCC1	-6	14µM*	?	15%	-2	12
O=C(Nc1ccc(C(=O)O)cc1)/C(=C\C=C\c1ccccc1)NC(=O)c1ccccc1Br	1	-4%	/	10µM*	-8	7
COc1ccc(-c2csc(NC(=S)NC(=O)/C=C/c3ccco3)n2)cc1OC	-1	2%	1µM*	-76%	-17	-23
Cc1ccc(SCC(c2ccccc2)N2CCN(C)CCC2=O)cc1 (configuration not stated)	/	/	/	/	/	3
COC(=O)c1nc(N2CCN(S(=O)(=O)c3ccc(C)cc3)CC2)c2ccccc2n1	/	/	/	1%	/	?
COC(=O)c1cccc(CN2C(=O)C(C)Sc3ccc(C)cc32)c1 (configuration not stated)	0	/	/	22%	/	/
Cc1ccc(-c2n[nH]c(=S)n2/N=C/C=C/c2ccccc2[N+](=O)[O-])cc1	-3	2%	?	-54%	-29	8
COc1ccc(-c2cc3cccc(OC)c3oc2=O)cc1	-3	4%	/	9%	-4	?
CN1CCN(CCCNC(=O)c2cc3c(-c4ccc(Cl)cc4)nn(C)c3s2)CC1	1	4%	10µM*	-37%	/	8
